# Assay results as given in PubChem BioAssay (NCATS).
# Records with an inconclusive call do not appear. A call without a number means that no potency is given here. The source made the active and inactive calls. Calls come from the whole dose curve; tested in HEK293 reporter line.
# Assay: qHTS for Inhibitors of the Functional Ribonucleoprotein Complex (vRNP) of Lassa (LASV) Arenavirus: LASV Primary Screen - GLuc reporter signal (AID 1347082); note: nearly all actives have a fitted effect of over 60% in size
# Settings: LASV minigenome vRNP, Gaussia luciferase reporter; series mostly up to 57.5 µM
# Potency is the fitted concentration of half-maximal effect.
row,Compound,Potency
1,C[S+](C)CCC(N)C(=O)O (stereo unspecified),inactive
2,CCC(C(=O)O)C1CCC(C)C(C(C)C(O)C(C)C(=O)C(CC)C2OC3(C=CC(O)[C@@]4(CC[C@](C)(C5CC[C@@](O)(CC)C(C)O5)O4)O3)C(C)CC2C)O1 (stereo partly specified),3.43 µM (active)
3,CC(C)C[C@H](NC(=O)CNC(=O)c1cc(Cl)ccc1Cl)B1OC(=O)CC(CC(=O)O)(C(=O)O)O1 (stereo partly specified),7.69 µM (active)
4,Cc1ccc2nc(NC(=O)CSc3nc4c(c(=O)n3-c3ccccc3)SCC4)sc2c1,19.3 µM (active)
5,COc1cc(Nc2ncc(F)c(Nc3ccc4c(n3)N(COP(=O)(O)O)C(=O)C(C)(C)O4)n2)cc(OC)c1OC,inactive
6,COc1cc(F)c(F)c(Nc2ccc(I)cc2F)c1NS(=O)(=O)C1(C[C@H](O)CO)CC1,inactive
7,OC[C@H]1O[C@@H](n2cnc3c(NC4CCCC4)ncnc32)[C@H](O)[C@@H]1O,inactive
8,CCc1ccc(C(=O)Nc2cc(CN3CCN(C)CC3)cc(C(F)(F)F)c2)cc1C#Cc1cnc2ccnn2c1,inactive
9,C[C@H](CCC(=O)O)[C@H]1CC[C@H]2[C@H]3[C@@H](CC[C@]12C)[C@@]1(C)CC[C@@H](O)C[C@H]1C[C@@H]3O,inactive
10,CC(C)C[C@H](CC(=O)O)C(=O)N[C@@H](Cc1c[nH]c2ccccc12)C(=O)N[C@@H](C)c1ccccc1,inactive
11,O=C1NC(=O)C(c2cnc3ccccn23)=C1c1cn2c3c(cccc13)CN(C(=O)N1CCOCC1)CC2,inactive
